Test results reported in ChEMBL document CHEMBL3988442, “University of Dundee, Small-Polar-MMV Screening Library” (2021).
For some of these results: Results with a measured potency or affinity are listed apart.

What was measured:
[1] = biological target: Protein translocase subunit SecA (Escherichia coli (strain K12)) (UniProt P10408); assay: Assay to Identify E. coli SecA ATPase Inhibitors; assay type: functional; set-up: scale not given: direction of the effect not stated beside the values; conditions: 30 µM
[2] = biological target: T1, Ubiquitin-activating enzyme e1, putative (Leishmania donovani (strain BPK282A1)) (UniProt E9BSI1); assay: Leishmania donovani Ubiquitin Activating Enzyme (LdE1); assay type: functional; set-up: scale not given: direction of the effect not stated beside the values; conditions: 30 µM
T1 sequence (whole entry): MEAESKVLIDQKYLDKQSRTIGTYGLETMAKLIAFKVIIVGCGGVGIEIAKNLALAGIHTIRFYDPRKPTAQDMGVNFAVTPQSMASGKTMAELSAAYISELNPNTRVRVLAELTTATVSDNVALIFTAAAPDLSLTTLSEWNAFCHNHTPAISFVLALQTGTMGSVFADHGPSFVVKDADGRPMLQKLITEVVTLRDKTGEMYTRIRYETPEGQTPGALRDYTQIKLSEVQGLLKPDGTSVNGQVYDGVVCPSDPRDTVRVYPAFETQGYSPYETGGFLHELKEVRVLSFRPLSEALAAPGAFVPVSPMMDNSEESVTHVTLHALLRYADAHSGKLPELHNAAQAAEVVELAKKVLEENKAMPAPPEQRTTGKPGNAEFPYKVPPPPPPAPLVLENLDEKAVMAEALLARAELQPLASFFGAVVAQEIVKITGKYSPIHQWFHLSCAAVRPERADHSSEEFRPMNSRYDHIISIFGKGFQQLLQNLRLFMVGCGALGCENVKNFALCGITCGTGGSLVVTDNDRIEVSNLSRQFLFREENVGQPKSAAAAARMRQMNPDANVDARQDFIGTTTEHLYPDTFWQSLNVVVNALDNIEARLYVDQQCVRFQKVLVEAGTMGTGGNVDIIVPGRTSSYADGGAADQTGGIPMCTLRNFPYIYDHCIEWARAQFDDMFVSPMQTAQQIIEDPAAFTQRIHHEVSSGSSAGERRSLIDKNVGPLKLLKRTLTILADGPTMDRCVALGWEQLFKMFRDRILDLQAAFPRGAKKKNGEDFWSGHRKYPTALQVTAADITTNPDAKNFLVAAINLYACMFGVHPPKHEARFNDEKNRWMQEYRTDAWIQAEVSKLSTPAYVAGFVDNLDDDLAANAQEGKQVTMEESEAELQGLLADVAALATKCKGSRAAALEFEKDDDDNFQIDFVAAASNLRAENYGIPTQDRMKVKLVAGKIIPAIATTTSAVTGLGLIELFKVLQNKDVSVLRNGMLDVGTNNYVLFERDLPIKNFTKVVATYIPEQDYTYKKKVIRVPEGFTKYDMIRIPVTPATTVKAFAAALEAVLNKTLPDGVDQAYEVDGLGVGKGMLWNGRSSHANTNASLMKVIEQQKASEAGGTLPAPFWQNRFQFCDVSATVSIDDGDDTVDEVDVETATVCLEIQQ

[3] = biological target: AMP-activated protein kinase, AMPK (Homo sapiens) (UniProt P54646+O43741+P54619+Q9UGJ0+Q9Y478+Q13131+Q9UGI9); assay: AMP-dependent Kinase enzyme assay. An in vitro enzyme assay that detects ADP turnover that is directly proportional to AMPK activity. This uses naive AMPK that is activated during the assay with MK-8722; assay type: functional; set-up: scale not given: direction of the effect not stated beside the values; conditions: 30 µM
[4] = biological target: Sialic acid-binding Ig-like lectin 9 (Homo sapiens) (UniProt Q9Y336); assay: Hs-Siglec9 ALPHAscreen SOP 20170721; set-up: scale not given: direction of the effect not stated beside the values; conditions: 10 µM
Trypanosoma cruzi = assay: Trypanosoma cruzi phosphomannomutase and mannose-1-phosphate guanylyltransferase assay; assay type: functional; set-up: scale not given: direction of the effect not stated beside the values; conditions: 10 µM
[5] = biological target: T2, Arginase-2, mitochondrial (Homo sapiens) (UniProt P78540); assay: in vitro enzyme assay to detect the production of urea directly proportional to the activity of Arginase II; assay type: functional; set-up: scale not given: in the data most compounds retested in dose-response had high values
T2 sequence (whole entry): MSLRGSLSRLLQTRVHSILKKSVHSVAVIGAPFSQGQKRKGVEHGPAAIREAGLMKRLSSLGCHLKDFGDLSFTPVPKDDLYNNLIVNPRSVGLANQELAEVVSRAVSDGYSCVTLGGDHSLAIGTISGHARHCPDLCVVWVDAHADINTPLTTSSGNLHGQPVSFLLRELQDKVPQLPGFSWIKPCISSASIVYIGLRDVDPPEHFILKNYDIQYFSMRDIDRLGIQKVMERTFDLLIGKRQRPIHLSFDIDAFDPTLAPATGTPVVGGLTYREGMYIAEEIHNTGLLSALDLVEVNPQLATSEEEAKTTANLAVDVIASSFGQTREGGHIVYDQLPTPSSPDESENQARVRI

[6] = biological target: T3, Proteasome subunit beta (Trypanosoma cruzi) (UniProt O96673); assay: Trypanosoma cruzi proteasome chymotrypsin-like activity (TcProtChymo) assay.; assay type: functional; set-up: scale not given: in the data most compounds retested in dose-response had high values; conditions: 9.37 µM
T3 sequence (whole entry): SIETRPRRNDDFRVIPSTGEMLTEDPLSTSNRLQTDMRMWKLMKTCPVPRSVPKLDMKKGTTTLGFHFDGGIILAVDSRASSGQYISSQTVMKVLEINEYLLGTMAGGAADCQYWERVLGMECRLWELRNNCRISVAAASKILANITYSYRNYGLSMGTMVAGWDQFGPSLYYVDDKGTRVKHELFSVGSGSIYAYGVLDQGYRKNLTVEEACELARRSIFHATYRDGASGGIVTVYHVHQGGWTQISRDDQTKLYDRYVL

Homo sapiens = organism: Homo sapiens; assay: To identify inhibition of the IFN signalling (Jak-Stat) pathway via expression of an eGFP reporter gene under the control of an IFN-stimulated response element (ISRE) containing MxA promoter.; assay type: functional; set-up: scale not given: direction of the effect not stated beside the values; conditions: 30 µM
[7] = biological target: T4, Tyrosyl-tRNA synthetase, putative (Trypanosoma cruzi (strain CL Brener)) (UniProt Q4DSP6); assay: Trypanosoma cruzi tyrosyl tRNA synthetase (TcYRS) _High Tyrosine SOP; assay type: functional; set-up: scale not given: in the data most compounds retested in dose-response had high values; conditions: 30 µM
T4 sequence (whole entry): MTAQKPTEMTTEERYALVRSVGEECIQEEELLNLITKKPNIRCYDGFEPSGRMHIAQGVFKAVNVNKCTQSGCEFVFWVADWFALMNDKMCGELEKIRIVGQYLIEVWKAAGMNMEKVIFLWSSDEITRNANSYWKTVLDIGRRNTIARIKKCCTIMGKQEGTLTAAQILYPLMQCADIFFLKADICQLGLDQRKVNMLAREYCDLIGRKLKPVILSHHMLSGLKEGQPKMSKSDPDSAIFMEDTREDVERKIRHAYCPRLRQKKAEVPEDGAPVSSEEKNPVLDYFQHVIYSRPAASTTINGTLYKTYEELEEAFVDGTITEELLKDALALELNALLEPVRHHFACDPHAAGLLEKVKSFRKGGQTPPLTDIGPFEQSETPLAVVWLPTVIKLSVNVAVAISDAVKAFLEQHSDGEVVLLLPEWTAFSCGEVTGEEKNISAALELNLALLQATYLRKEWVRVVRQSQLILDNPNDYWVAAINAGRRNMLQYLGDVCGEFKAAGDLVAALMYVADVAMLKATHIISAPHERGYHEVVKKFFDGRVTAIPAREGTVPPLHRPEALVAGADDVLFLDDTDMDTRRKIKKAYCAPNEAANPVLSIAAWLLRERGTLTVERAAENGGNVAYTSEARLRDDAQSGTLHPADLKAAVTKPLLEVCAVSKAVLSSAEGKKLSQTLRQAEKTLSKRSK

[8] = biological target: T4, Tyrosyl-tRNA synthetase, putative (Trypanosoma cruzi (strain CL Brener)); assay: Trypanosoma cruzi tyrosyl tRNA synthetase (TcYRS) SOP; assay type: functional; set-up: scale not given: direction of the effect not stated beside the values; conditions: 30 µM
[9] = biological target: Chromo domain-containing protein 1 (Saccharomyces cerevisiae (strain ATCC 204508 / S288c) (Baker's yeast)) (UniProt P32657); assay: ScCHD-1 Enzyme Inhibition Assay; assay type: functional; set-up: scale not given: in the data most compounds retested in dose-response had high values; conditions: 30 µM
[10] = biological target: T5, Methionyl-tRNA synthetase, putative (Leishmania donovani (strain BPK282A1)) (UniProt E9BF75); assay: Leishmania donovani Methionine tRNA synthetase (LdMetRS):v7. Dose response assay; assay type: functional; set-up: conc 80 nM, time 150 minutes
T5 sequence (whole entry): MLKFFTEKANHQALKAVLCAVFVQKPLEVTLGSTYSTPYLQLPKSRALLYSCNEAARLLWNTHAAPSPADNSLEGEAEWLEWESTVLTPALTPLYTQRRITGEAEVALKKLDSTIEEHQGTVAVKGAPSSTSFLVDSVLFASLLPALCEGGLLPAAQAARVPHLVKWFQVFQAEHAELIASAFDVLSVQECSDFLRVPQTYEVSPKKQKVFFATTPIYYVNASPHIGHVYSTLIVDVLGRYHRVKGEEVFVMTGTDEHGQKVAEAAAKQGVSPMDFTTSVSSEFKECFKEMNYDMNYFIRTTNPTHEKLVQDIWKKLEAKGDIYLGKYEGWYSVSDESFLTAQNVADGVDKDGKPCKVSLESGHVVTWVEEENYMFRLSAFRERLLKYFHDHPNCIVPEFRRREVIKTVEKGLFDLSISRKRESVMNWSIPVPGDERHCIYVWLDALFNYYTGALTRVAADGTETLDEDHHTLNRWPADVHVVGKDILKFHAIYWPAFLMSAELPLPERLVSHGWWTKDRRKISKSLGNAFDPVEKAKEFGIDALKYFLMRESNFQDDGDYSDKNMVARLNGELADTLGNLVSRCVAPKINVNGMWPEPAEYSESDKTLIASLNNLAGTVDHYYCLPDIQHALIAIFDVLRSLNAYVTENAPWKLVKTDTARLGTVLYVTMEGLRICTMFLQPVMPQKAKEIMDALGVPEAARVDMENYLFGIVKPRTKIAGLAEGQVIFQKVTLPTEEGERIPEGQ

Chain of Sialic acid-binding Ig-like lectin 9 (Homo sapiens) (Q9Y336 whole entry): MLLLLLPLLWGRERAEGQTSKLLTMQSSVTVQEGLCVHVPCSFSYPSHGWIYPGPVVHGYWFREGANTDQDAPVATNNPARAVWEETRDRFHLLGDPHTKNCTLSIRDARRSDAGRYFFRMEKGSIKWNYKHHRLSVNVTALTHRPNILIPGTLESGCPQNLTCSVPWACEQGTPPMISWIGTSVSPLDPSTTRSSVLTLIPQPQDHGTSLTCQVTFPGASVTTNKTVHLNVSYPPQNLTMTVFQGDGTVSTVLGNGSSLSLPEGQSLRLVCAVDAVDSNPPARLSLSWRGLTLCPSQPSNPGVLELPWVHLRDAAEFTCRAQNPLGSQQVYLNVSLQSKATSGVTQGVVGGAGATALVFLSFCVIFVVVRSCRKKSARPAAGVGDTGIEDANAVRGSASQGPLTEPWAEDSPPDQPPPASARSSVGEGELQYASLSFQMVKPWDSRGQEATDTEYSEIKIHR
Chain of Chromo domain-containing protein 1 (Saccharomyces cerevisiae (strain ATCC 204508 / S288c) (Baker's yeast)) (P32657 whole entry, the tested form may be a part): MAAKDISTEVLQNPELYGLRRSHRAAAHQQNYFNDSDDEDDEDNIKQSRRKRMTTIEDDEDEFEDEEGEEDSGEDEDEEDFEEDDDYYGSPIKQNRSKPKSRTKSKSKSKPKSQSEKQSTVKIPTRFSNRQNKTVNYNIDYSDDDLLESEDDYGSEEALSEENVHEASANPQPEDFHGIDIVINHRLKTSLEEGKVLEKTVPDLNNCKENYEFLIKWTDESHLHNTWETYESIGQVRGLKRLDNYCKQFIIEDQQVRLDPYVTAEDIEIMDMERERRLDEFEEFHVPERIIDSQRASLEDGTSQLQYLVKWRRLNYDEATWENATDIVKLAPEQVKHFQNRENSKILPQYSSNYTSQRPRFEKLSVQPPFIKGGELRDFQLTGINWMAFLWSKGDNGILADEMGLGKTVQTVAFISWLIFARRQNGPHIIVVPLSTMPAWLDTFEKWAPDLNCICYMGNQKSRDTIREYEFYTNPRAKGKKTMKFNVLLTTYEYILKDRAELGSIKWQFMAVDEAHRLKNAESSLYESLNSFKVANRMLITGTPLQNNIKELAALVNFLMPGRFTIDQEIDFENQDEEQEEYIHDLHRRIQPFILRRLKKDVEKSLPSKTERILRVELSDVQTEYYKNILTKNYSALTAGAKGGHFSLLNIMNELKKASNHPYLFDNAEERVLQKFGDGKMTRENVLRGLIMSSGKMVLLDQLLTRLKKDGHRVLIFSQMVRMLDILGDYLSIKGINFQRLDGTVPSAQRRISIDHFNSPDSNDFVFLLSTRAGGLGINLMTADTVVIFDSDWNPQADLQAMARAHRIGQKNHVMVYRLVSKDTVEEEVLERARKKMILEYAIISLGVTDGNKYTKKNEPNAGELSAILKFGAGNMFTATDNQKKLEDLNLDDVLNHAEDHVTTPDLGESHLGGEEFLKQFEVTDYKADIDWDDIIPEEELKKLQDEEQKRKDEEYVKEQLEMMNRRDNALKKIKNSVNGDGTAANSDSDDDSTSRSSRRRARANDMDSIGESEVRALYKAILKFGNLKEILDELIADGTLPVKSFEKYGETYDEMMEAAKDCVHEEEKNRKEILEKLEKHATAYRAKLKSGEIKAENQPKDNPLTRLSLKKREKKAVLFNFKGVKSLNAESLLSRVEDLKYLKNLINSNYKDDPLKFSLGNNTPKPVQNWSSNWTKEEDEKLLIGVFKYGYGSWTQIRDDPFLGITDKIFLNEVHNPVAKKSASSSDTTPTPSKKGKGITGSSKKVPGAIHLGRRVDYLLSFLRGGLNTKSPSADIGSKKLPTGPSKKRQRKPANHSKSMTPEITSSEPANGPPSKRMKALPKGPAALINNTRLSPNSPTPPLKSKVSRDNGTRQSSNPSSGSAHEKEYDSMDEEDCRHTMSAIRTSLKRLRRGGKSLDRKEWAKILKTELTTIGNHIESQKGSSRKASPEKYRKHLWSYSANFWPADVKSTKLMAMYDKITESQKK
Chain of Protein translocase subunit SecA (Escherichia coli (strain K12)) (P10408 whole entry): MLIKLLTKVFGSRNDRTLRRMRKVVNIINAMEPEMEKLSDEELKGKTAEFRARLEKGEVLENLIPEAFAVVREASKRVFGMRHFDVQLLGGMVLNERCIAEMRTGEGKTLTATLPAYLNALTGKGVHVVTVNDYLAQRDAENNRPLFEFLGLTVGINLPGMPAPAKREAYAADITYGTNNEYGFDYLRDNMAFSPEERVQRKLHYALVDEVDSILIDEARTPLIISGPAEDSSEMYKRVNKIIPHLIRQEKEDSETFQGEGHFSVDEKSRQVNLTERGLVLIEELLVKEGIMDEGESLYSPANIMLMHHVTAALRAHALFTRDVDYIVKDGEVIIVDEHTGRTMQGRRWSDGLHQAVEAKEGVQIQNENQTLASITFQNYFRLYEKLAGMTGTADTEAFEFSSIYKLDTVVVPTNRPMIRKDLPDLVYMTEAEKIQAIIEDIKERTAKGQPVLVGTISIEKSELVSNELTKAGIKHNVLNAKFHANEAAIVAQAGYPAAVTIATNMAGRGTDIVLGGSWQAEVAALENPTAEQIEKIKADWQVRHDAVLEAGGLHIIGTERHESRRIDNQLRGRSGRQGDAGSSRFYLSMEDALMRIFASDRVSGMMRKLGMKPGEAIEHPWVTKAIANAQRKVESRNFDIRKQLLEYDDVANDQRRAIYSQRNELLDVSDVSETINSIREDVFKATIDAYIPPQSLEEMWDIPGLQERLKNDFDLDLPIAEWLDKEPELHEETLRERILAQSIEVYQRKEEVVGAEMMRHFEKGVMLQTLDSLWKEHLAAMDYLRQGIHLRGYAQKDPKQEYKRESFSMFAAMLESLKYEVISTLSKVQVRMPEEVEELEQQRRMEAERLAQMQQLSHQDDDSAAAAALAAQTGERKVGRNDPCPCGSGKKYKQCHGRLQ

Structure (SMILES)	Percent Effect [1] [%]	Percent Effect [2] [%]	Percent Effect [3] [%]	Percent Effect [4] [%]	Percent Effect (Trypanosoma cruzi) [%]	Percent Effect ([5]; 30 µM) [%]	Percent Effect ([5]; 33.3 µM) [%]	Percent Effect [6] [%]	Percent Effect (Homo sapiens) [%]	Percent Effect [7] [%]	Percent Effect [8] [%]	Percent Effect [9] [%]	PXC50 ([10]; MAX_EFFECT 27.99295775)	PXC50 ([10]; MAX_EFFECT 39.42992874)	PXC50 ([10]; BOTTOM -1.512370452, HILLSLOPE 1.01203919, MAX_EFFECT 54.40140845, TOP 92.97919978)	PXC50 ([10]; BOTTOM -1.802135636, HILLSLOPE 1.091019119, MAX_EFFECT 56.05700713, TOP 88.72898538)	PXC50 ([10]; MAX_EFFECT 18.13380282)	PXC50 ([10]; MAX_EFFECT 20.42755344)
Cc1nc(C2CCCN2C(=O)CNS(C)(=O)=O)no1 (centres undefined)	-2.65	5.33	-7.92	-1.69	-0.876	-12.4	0	10.5	5.88	7.1	18.5	-12.8						
CCCN1CCC(NC(=O)c2ccc(F)cc2I)CC1	-2.2	18.1	-6.61	17.7	2.23	5.95	24.3	12.5	-17.1	8.42	15.4	-5.41						
CCC(CO)NC(=O)c1ccc2ccc(N(C)CC3CC3)n2c1 (centres undefined)	3.49	3.9		0.399	3.56		0.457	15.2	8.81	12.6	15	-3.69	< 4	< 4				
CN(CC1CC1)c1ccc2ccc(C(=O)NCCN3CCOCC3)cn12	0.0454	6.49		-2.21	2.06		2.28	0.944	29.3	34.8	15	-2.15			4.18	4.23		
Cn1cc(CC2CCN(C(=O)NCCc3cccc(O)c3)C2)cn1 (centres undefined)	-1.93	0	11.8	1.28	-3.8	5.95	-2.37	11	-12	5.32	7.79	-2.6						
COc1c(CNC2CCc3c(Cl)cccc32)c(C)nn1C (centres undefined)	-3.04	8	-13.3	15.4	7.89	1.62	14.1	16.2	53.8	4.92	16.1	108						
CN(Cc1ccco1)[C@@H]1CN(Cc2ccco2)[C@@H]2CCCO[C@H]12	-1.09	2.67	15.3	-0.135	-5.71	-2.7	3.03	13.5	2.84	4.25	11.5	-5.52						
O=C(CCC1CCCC1)N1CCC(c2ncc3c(n2)CCNC3)CC1	-7.04	14.9	0.0771	5.51	2.57		-6.26	8.42	31.7	10.8	19.5	-23.3					< 4	< 4
CC1CCN(S(=O)(=O)c2cccn(CC(=O)N3CCOCC3)c2=O)CC1	-2.79	9.33	5.14	0.129	-4.91	3.78	-3.7	7.02	0.032	1.06	2.56	-7.85						
